Source: PubChem BioAssay
HIV RNase H inh-1: HIV-1 RT RNase H inhibitors, primary screen, biochemical, fluorescence. Gag-Pol polyprotein (Human immunodeficiency virus type 1 group M subtype B (isolate …. RT-RNase H RNA/DNA duplex cleavage. inhibition, % at 10 µM. 1.9% of 65,000 active. AID 565, 2006; in the data active = inhibition above about 50%
HIV RNase H inh-2: HIV-1 RT RNase H inhibitors, retest, confirmation, biochemical | AID 651, 2007 | shares compounds with HIV RNase H inh-1 | 39% of 1,000 active | inhibition, % at 10 µM | Recombinant RT RNase H, fluorescent RNA/DNA duplex cleavage; in the data active = inhibition above about 48%
* hit, by the source's call. Shown is part of a subset that was picked to be rich in hits.

SMILES	HIV RNase H inh-1	others
COc1ccc(-c2cc(C(=O)Nc3cc(C)n(Cc4ccc(Cl)cc4)n3)no2)cc1OC	-15
CCOC(=O)c1c(NC(=O)c2ccco2)sc2c1CCCC2	23
O=c1oc(-c2ccco2)nc2ccccc12	-1
O=C(COC(=O)C1CCC1)NCc1ccccc1Cl	-5
O=c1[nH]c(=O)n(Cc2ccccc2)c(O)c1C=Nc1ccc(CN2CCOCC2)cc1	7
Cc1nc2ccccc2c(=O)n1NC(=O)COc1ccccc1	-5
CCCc1c(OCCCCc2nn[nH]n2)ccc(C(C)=O)c1O	-22
Cc1ccc(Cn2c(Sc3nccc(C)n3)nc3c2c(=O)[nH]c(=O)n3C)cc1	-13
Cc1oc(-c2ccc(Cl)cc2)nc1CN1CCCC(C(=O)N2CCN(C(=O)c3ccco3)CC2)C1 (configuration not stated)	-9
O=C(O)C1C2C=CC(C2)C1C(=O)Nc1ccc(C(=O)N2CCCCC2)cc1 (configuration not stated)	-11
Cc1csc(=O)n1CCC(=O)O	-4
Cc1cc(C(F)(F)F)nn1CCCNC(=O)c1cnccn1	-4
COc1ccc(OC)c(S(N)(=O)=O)c1	-13
O=C(CCCCn1c(=O)c2ccccc2n(Cc2ccc(F)cc2Cl)c1=O)NCc1ccco1	7
COc1cc(NS(=O)(=O)c2ccc(NC(=O)COc3ccccc3C)cc2)nc(OC)n1	17
CCOc1ccccc1N1CCN(c2nc(N)c(C#N)c(CC#N)c2C#N)CC1	2
CC(C)C1Cc2c(C#N)c(N)sc(=S)c2CO1 (configuration not stated)	21
COc1ccc(CC(=O)OCC(=O)NC(=O)NC2CCCCC2)cc1	-13
CCC(=O)N1CCc2cc(S(=O)(=O)NC(CC(C)C)C(=O)N3CCc4ccccc43)ccc21 (configuration not stated)	1
Cc1ccc(-c2nc3cnccn3c2Nc2ccccc2)o1	88*	HIV RNase H inh-2=25
Clc1ccccc1-c1nnc2sc(-c3ccc(Br)o3)nn12	-20
COc1nc(C)nc2c1sc(=S)n2C	-3
COc1cc2cc(C(c3nnnn3C3CCCC3)N3CCc4ccccc43)c(=O)[nH]c2cc1OC (configuration not stated)	20
COc1ccc(Cl)cc1NC(=O)CSc1nc(N2CCCCC2)nc(N2CCCCC2)n1	20
CN1CSC2=C(C#N)C(c3cccc(OCc4ccccc4)c3)CC(=O)N2C1 (configuration not stated)	73*	HIV RNase H inh-2=60*
SMILES	HIV RNase H inh-1	others
CCCCSc1nc(C)c(CC(=O)O)c(=O)[nH]1	-7
COc1ccc(NC(=O)c2cc(-c3cc(C)ccc3O)n[nH]2)cc1Cl	51*	HIV RNase H inh-2=5
COC(=O)C1=C(C)N=c2s/c(=C3\C(=O)Nc4ccccc43)c(=O)n2C1c1ccccc1 (configuration not stated)	90*	HIV RNase H inh-2=70*
O=C(O)CCc1nnc2n(Cc3ccc(F)cc3)c(=O)c3ccccc3n12	-6
Cc1cc(NC(=O)c2ccc3c(c2)C(=O)N(CCC(C)C)C3=O)no1	35
CCC(C)n1ncn(-c2ccc(N3CCN(c4ccc(OCC5COC(Cn6cncn6)(c6ccc(Cl)cc6Cl)O5)cc4)CC3)cc2)c1=O (configuration not stated)	73*	HIV RNase H inh-2=37
O=c1c2c([nH]c3ccc(Br)cc13)CCCC2	-2
CC(C)c1nc(N2CCN(C(=O)c3ccccc3)CC2)c(C#N)c2c1COC(C)(C)C2	-13
O=C(CSc1nnnn1-c1ccccc1)Nc1nc(-c2ccccc2)ns1	-30
O=S(=O)(c1ccccc1Cl)N1CCC(O)(c2ccc3c(c2)OCO3)CC1	-14
Nc1cc(-c2ccco2)no1	-2
Cc1ccc(CN(Cc2cccnc2)C(=O)CN2C(=O)COc3ccccc32)o1	-6
COC(=O)c1ccc(OC)c(CSc2nnc(-c3ccc(C)cc3)o2)c1	66*	HIV RNase H inh-2=48
CCOC(=O)c1[nH]nc2c1C(=O)N(Cc1ccccc1)C2=O	-24
COC(=O)[C@H](C)NC(=O)Nc1cc(OC)ccc1OC	-9
Cc1cc(C(=O)Nc2sc3c(c2C#N)CCCC3)no1	3
Cn1cc(/C=N/n2cnc3sc4c(c3c2=O)CCCC4)c2ccccc21	-6
Cn1c(=O)n(C)c2cc(S(=O)(=O)O)ccc21	-5
O=c1c2ccccc2sn1-c1ccc(S(=O)(=O)N2CCCC2)cc1	79*	HIV RNase H inh-2=27
CCc1nc2ccccc2c(=O)n1CCCCn1c(CC)nc2ccccc2c1=O	-4
CCOc1ccc(C2c3c(oc4ccccc4c3=O)C(=O)N2c2ccc(C)cn2)cc1OC (configuration not stated)	-12
OCc1nc2ccccc2n1CC(O)Cn1ccc2ccccc21 (configuration not stated)	-9
COC(=O)c1cn(C(=O)c2cccs2)c2ccccc12	-21
CCCOc1ccc(C(=O)Nn2c(C)nc3ccccc3c2=O)cc1	72*	HIV RNase H inh-2=-5
CNC(=O)CC(C(=O)O)c1ccc(OCC(C)C)cc1 (configuration not stated)	-5
SMILES	HIV RNase H inh-1	others
CCn1c(Cc2ccc(OC)cc2)nnc1SCC(=O)Nc1cccc(C(=O)OC)c1	1
Clc1ccc(COc2ccccn2)c(Cl)c1	-17
c1ccc2c(c1)OCC(c1nnc3n1-c1ccccc1SC3)O2 (configuration not stated)	-27
c1csc(CSc2nc3ccccc3s2)c1	-16
O=C(CSc1nnnn1-c1ccccc1)Nc1nsc(-c2ccccc2)n1	-6
CCOC(=O)CC(=O)CSc1[nH]c(=O)cc(C)c1C#N	-6
COCCn1c(SCc2c(F)cccc2Cl)nc2c1c(=O)[nH]c(=O)n2C	57*	HIV RNase H inh-2=4
CC(C)CSc1nc2c(c(=O)[nH]c(=O)n2C)n1CCc1ccccc1	3
COC(=O)CSc1nnc(CNC(=O)c2ccco2)n1-c1ccc(F)cc1	-3
COC(=O)COc1ccc(S(=O)(=O)NCc2ccco2)cc1Cl	-3
COC(=O)c1sc(NC(=O)CSc2nnnn2-c2ccc(C)cc2C)nc1C	64*	HIV RNase H inh-2=9
Cn1cnnc1SCC(=O)c1cc2ccccc2oc1=O	15
O=C1c2oc3ccc(Cl)cc3c(=O)c2C(c2cccnc2)N1Cc1ccco1 (configuration not stated)	2
Cc1c(NC(=O)c2ccc3c(c2)OCO3)c(=O)n(-c2ccccc2)n1C	0
CS(=O)(=O)N(Cc1ccccc1)c1ccccc1C(=O)O	-8
O=c1cc(CN2CCN(C/C=C/c3ccccc3)CC2)c2cc(O)ccc2o1	0
CC1CCN(C(=O)CSc2nnc(CSc3ncccn3)n2C)CC1	-21
COc1ccc(N2CSC3=C(C#N)C(c4ccc(OC)c(OC)c4)CC(=O)N3C2)c(OC)c1 (configuration not stated)	82*	HIV RNase H inh-2=67*
O=C1CC(c2cccc(Cl)c2)CC(O)=C1C=NCCCO (configuration not stated)	-5
CCSC1=C(C#N)C(c2ccc(OC)c(OC)c2)CC(=O)N1 (configuration not stated)	-7
Fc1ccc(-c2nnc3sc(C4COc5ccccc5O4)nn23)cc1 (configuration not stated)	-15
c1ccc(Cc2nn3c(Cn4nnc5ccccc54)nnc3s2)cc1	74*	HIV RNase H inh-2=68*
